# Experimental data reported in the supplement of paper PMC10849652.
# About 8,800 targets were measured; listed, in parts, are those with a hit and a random draw of the rest. About 0.5% of all pairs of compound and target were hits. Unmarked numbers belong to inactive results.
# Key:
# Assay in all cases: log2 fold change, soluble protein after heating vs DMSO (PISA); higher = thermal stabilisation; K562 lysate, 10 uM; active = over 0.2 and 3.5 SD of the protein, either way, in both replicates (recomputed)
# erlotinib = compound: C#Cc1cccc(Nc2ncnc3cc(OCCOC)c(OCCOC)cc23)c1 [erlotinib]
# Summary of the method: (§1)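 Dounce homogenisation of K562 pellets in PBS pH 7.4 with 1 mM MgCl2 produced a crude extract, used at 1 mg/mL protein. Exposure to 10 μM compound lasted 30 min, and aliquots were then heated for 3 min across 48°C-58°C, pooled and brought to 0.5% NP-40 at 4°C. The supernatant after 21,000xg for 90 min was quantified by TMTpro 16plex LC-MS/MS with channel sums equalised. Duplicate values are given as log-two fold change in thermal stability relative to solvent controls.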
# [1] = compound: C/C(=N\NC(=O)C1=CC(=CC=C1)S(=O)(=O)N2CCOCC2)/C3=C(C=CC(=C3)Cl)O
# Summary of the method: as §1
# [2] = compound: C1=CC(=CC=C1C2=NC3=C(N2)C=C(C=C3)C(=O)N)OC4=CC=C(C=C4)Cl
# Summary of the method: as §1
# [3] = compound: C1=CC2=C(C=CC(=C2)/C=C\3/C(=O)NC(=NCC4=CC=CS4)S3)N=C1
# Summary of the method: as §1
# [4] = compound: C1=CC2=NC=CN=C2C=C1/C=C/3\C(=O)NC(=O)S3
# Summary of the method: as §1
# [5] = compound: C1=CC=C(C=C1)C2=NC(=C(N2)C3=CC=NC=C3)C4=CC(=C(C=C4)Cl)O
# Summary of the method: as §1
# [6] = compound: C1=CC=C2C(=C1)C3=NNC4=CC=CC(=C43)C2=O
# Summary of the method: as §1
# [7] = compound: C1CCN(C1)C(=O)NC2=CC=CC(=C2)NC3=NC=C(C(=N3)NCCC4=CN=CN4)Br
# Summary of the method: as §1
# [8] = compound: C1CN(CCC1(CC2=CC=C(C=C2)Cl)N)C3=NC=NC4=C3C=CN4
# Summary of the method: as §1
# IRAK-1-4 Inhibitor I = compound: C1COCCN1CCN2C3=CC=CC=C3N=C2NC(=O)C4=CC(=CC=C4)[N+](=O)[O-] [IRAK-1-4 Inhibitor I]
# Summary of the method: as §1
# UniProt Q9H497, sequence (Q9H497 whole entry, looked up): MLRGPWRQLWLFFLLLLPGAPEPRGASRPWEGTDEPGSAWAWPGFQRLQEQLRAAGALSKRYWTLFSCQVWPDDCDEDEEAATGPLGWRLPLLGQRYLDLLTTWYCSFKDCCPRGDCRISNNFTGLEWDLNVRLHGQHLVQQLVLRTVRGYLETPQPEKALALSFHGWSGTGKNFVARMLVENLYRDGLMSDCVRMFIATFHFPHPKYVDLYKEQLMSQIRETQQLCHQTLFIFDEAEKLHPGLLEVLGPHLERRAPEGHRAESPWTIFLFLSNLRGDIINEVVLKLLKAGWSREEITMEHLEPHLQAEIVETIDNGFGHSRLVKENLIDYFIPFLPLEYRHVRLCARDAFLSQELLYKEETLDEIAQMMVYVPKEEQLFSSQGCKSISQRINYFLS
# UniProt Q5TEJ8, sequence (Q5TEJ8 whole entry, looked up): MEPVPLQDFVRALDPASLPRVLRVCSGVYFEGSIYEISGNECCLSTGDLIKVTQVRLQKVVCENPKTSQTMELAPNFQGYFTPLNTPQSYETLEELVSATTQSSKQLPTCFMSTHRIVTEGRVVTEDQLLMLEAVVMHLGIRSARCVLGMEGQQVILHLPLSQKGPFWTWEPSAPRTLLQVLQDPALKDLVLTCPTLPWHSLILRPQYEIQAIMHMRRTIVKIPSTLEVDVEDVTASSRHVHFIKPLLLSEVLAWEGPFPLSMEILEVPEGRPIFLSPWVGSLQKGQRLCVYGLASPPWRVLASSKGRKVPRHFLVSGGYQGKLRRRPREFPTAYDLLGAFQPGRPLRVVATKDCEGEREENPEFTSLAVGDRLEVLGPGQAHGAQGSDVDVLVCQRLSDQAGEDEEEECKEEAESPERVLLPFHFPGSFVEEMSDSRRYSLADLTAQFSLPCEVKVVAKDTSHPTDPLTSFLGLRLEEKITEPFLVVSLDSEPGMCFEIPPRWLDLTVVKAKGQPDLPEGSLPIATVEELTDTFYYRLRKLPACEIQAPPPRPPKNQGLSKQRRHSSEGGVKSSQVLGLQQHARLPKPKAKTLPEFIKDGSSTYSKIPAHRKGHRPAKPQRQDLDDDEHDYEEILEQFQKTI
# UniProt Q9H3M7, sequence (Q9H3M7 whole entry, looked up): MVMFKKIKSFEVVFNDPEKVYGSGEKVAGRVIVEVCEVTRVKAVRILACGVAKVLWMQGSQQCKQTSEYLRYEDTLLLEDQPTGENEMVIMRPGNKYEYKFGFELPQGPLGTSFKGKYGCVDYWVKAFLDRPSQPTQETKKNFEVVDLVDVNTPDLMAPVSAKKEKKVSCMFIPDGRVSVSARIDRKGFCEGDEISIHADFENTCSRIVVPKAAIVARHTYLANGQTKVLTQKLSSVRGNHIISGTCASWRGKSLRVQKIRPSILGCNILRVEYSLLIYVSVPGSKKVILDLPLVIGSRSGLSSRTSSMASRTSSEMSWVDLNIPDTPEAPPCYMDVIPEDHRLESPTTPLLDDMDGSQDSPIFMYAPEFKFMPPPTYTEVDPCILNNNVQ
# UniProt Q8TBZ6, sequence (Q8TBZ6 whole entry, looked up): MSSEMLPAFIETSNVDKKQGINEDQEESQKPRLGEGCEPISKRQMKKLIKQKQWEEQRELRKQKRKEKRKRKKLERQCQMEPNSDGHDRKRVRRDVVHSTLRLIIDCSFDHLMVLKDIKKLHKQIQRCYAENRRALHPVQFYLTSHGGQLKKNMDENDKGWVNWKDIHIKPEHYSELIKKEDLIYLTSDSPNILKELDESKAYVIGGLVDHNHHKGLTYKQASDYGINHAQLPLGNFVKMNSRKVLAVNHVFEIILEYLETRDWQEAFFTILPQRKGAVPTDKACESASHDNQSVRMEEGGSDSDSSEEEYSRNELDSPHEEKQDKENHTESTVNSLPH
# UniProt Q9NYB0, sequence (Q9NYB0 whole entry, looked up): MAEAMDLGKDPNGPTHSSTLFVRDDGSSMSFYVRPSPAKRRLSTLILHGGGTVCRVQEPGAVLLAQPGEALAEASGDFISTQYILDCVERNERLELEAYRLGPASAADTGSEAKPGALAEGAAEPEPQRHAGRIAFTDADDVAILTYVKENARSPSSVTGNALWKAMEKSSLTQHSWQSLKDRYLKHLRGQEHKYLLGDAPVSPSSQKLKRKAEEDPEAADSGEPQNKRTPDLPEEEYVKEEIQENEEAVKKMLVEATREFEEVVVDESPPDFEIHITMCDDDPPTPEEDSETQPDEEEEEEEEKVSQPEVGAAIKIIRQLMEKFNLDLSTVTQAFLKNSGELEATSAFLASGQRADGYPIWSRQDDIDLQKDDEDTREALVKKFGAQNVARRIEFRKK
# UniProt Q9H4B7, sequence (Q9H4B7 whole entry, looked up): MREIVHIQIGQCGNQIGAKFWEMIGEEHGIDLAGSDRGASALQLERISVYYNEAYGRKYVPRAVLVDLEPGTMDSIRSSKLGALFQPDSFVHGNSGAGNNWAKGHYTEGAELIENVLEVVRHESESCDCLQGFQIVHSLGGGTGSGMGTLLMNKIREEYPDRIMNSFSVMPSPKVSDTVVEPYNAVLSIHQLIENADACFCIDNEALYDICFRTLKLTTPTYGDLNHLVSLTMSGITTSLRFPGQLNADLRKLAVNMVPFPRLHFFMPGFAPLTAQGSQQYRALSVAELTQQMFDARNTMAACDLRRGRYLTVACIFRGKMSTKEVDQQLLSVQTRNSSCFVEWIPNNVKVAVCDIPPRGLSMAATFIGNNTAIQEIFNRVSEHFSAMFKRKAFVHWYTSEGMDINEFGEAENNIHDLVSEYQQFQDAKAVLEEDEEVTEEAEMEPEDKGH
# UniProt Q9UJT0, sequence (Q9UJT0 whole entry, looked up): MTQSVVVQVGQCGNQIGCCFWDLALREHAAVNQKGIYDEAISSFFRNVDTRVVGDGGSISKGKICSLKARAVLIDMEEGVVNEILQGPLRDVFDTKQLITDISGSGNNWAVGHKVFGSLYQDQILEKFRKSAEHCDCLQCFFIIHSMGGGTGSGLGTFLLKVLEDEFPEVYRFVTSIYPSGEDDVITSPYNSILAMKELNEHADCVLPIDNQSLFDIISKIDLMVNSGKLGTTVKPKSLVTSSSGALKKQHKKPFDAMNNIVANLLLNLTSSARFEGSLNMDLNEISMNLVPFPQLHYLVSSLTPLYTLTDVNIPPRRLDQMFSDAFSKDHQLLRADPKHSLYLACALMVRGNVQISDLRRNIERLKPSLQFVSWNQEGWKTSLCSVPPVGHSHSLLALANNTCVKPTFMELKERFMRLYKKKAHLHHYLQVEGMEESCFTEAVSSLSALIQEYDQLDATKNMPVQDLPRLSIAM
# UniProt Q96LJ8, sequence (Q96LJ8 whole entry, looked up): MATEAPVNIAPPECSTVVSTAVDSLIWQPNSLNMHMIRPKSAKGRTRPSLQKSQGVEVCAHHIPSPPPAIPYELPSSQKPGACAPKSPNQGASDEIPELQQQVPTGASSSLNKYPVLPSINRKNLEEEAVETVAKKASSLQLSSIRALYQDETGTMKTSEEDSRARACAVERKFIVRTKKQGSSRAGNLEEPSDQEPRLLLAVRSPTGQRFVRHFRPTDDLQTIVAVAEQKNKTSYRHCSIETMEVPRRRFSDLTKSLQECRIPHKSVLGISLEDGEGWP
# UniProt Q12800, sequence (Q12800 whole entry, looked up): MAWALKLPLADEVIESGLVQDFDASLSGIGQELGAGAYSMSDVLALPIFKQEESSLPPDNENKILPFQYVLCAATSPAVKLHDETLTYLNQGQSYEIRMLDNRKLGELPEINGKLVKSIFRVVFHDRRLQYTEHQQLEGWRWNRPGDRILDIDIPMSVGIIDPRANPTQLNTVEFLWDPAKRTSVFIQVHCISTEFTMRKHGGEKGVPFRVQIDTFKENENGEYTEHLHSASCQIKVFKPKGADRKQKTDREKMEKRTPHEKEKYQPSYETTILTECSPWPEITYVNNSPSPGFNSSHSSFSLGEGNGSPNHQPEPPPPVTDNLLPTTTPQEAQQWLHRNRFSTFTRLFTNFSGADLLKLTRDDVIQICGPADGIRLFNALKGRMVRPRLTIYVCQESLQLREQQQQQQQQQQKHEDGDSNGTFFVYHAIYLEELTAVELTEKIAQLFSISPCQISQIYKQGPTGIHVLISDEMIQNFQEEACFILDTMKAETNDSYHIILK
# UniProt Q5JUR7, sequence (Q5JUR7 whole entry, looked up): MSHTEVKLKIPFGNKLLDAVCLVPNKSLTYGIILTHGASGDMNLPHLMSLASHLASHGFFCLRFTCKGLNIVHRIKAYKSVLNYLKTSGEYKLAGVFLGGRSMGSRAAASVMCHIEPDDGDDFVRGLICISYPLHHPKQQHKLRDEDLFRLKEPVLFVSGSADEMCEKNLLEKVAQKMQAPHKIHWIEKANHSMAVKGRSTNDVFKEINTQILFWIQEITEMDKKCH
# UniProt Q9Y5K5, sequence (Q9Y5K5 whole entry, looked up): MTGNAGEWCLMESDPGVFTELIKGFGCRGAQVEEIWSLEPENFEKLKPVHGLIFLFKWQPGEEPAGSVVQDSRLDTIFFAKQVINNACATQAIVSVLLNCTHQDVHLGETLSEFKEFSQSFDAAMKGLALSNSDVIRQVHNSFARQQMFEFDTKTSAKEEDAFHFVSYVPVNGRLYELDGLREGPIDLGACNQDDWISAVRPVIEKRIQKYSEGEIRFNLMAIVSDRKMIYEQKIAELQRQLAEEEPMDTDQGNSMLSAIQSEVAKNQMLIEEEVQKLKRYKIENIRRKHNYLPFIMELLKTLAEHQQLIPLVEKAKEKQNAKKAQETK
# UniProt Q9BZV1, sequence (Q9BZV1 whole entry, looked up): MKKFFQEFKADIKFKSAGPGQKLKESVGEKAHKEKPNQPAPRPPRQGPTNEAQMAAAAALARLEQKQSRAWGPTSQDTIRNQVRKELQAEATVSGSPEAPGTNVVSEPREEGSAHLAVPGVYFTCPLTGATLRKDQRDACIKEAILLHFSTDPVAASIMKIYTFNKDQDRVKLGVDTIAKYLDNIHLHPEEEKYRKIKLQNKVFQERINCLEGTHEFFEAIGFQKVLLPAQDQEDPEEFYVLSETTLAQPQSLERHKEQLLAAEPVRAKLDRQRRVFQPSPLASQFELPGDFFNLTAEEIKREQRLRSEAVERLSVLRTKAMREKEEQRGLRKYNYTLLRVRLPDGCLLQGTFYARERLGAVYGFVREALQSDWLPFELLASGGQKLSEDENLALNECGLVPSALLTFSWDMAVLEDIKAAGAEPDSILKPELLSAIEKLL
Target,log2 fold change (erlotinib),log2 fold change [1],log2 fold change [2],log2 fold change [3],log2 fold change [4],log2 fold change [5],log2 fold change [6],log2 fold change [7],log2 fold change [8],log2 fold change (IRAK-1-4 Inhibitor I)
UBXN6 (UniProt Q9BZV1),-0.02,0.001,0.001,-0.024,0.006,0.036,-0.073,0,-0.005,-0.007
TK1 (UniProt K7ERV3),0.01,-0.061,0.078,-0.047,-0.114,0.048,0.036,0.017,0.222,0.04
UBE2H (UniProt P62256),-0.002,-0.002,0.009,0.008,0.014,0.029,0.019,0.013,-0.036,-0.026
TEX30 (UniProt Q5JUR7),-0.012,-0.106,-0.112,0.03,0.046,-0.009,-0.065,-0.034,-0.007,-0.031
TUBA1B (UniProt P68363),0.031,-0.022,0.009,-0.018,0.006,-0.013,-0.018,0.009,0.02,0.022
TUBAL3 (UniProt A6NHL2),-0.018,-0.01,-0.076,-0.114,-0.004,-0.011,-0.134,-0.025,0.037,0.078
TBC1D20 isoform 3 (UniProt Q96BZ9),-0.073,0.142,-0.113,0.043,0.117,-0.038,-0.018,0.033,0.023,0.132
TPP2 (UniProt Q5VZU9),0.043,-0.036,0.086,-0.012,0,0.131,-0.013,0,0.066,0.005
TFCP2 (UniProt Q12800),-0.035,0.08,-0.115,0.01,-0.042,-0.007,-0.02,-0.038,-0.044,0.035
TTLL12 (UniProt Q14166),0.006,0.049,-0.047,0.036,0.027,0.005,-0.023,0,0.021,-0.016
TIMELESS (UniProt Q9UNS1),0.023,0.069,-0.083,-0.003,-0.002,-0.001,-0.068,-0.018,0,-0.032
TUBB4B (UniProt P68371),0.008,-0.059,0.019,-0.018,0.005,-0.024,-0.011,0.019,0.03,0.04
TUBB6 (UniProt Q9BUF5),0.039,0.051,-0.002,0.017,0,0.005,0.009,-0.013,0.057,-0.003
UBE3C (UniProt Q15386),0.035,-0.061,-0.067,0.011,-0.036,-0.01,-0.022,0.027,0.049,0
TXNIP (UniProt Q9H3M7),0.036,-0.165,-0.057,-0.045,-0.001,-0.003,0.048,-0.042,0.017,0.041
TRAPPC6A isoform 2 (UniProt O75865),0.018,0.095,0.002,0.049,-0.055,-0.016,-0.005,0.154,0.095,0.047
UBXN10 (UniProt Q96LJ8),0.064,0.026,0.057,-0.089,-0.072,0.027,0.018,-0.012,0.041,0.03
TELO2 (UniProt Q9Y4R8),0.023,0.006,-0.035,0.025,0.048,0,0.011,-0.031,0.002,0.009
TTC38 (UniProt Q5R3I4),0.037,0.015,0.009,0.039,0.007,0.035,-0.022,-0.003,0.068,-0.004
THEMIS2 (UniProt Q5TEJ8),-0.035,0.006,0.004,0.036,0.031,-0.041,-0.024,-0.02,0.042,0.031
UBL4A (UniProt P11441),-0.04,0.014,-0.069,0.005,0.087,0.021,0.04,0.024,-0.028,-0.042
TERF2IP (UniProt Q9NYB0),-0.003,0.025,0.03,-0.054,-0.023,-0.001,0.005,0.019,0.029,0.009
UCHL5 isoform 3 (UniProt Q9Y5K5),-0.015,-0.012,0.015,-0.018,0.01,-0.005,0.001,0,-0.014,-0.018
TUBB1 (UniProt Q9H4B7),0.011,0.091,0.005,0.01,0.022,-0.011,0.014,0.015,0.027,0.019
TUBB4A (UniProt M0QYM7),-0.017,-0.063,0.071,-0.015,-0.322,0.044,-0.097,-0.038,-0.027,0.025
TOR3A (UniProt Q9H497),0,0.002,0.006,-0.008,-0.01,-0.012,-0.087,0.039,0.013,0.021
TUBE1 (UniProt Q9UJT0),0.051,-0.267,0.095,-0.059,-0.063,-0.078,-0.033,-0.113,0.047,0.023
TBC1D8B (UniProt Q0IIM8),-0.023,-0.376,0.036,-0.041,0,0.01,0.01,0.017,0.063,0.001
TRMT10A (UniProt Q8TBZ6),-0.003,-0.26,-0.007,-0.018,-0.024,0.018,0.252 (active),-0.017,0.044,0.044
